The structures appear in SMILES notation. About 83,000 compounds went through this panel and 20% of them were active in at least one assay; those are over-represented in the sample as a whole.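 Results are percent growth after 48 hours of single-concentration exposure. 100 means growth as in untreated cells, lower positive values show inhibition; negative values down to -100 show cell death.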 Unmarked numbers belong to inactive results. Active and inactive are the calls of the source. How the source made its calls: active means growth percent below 10; inactive means the rest.

Among the test systems are NCI-H23 lung; NCI-H226 lung; NCI-H322M lung; HOP-62 NSCLC; NCI-H460 lung; HOP-92 NSCLC; NCI-H522 lung; A549/ATCC NSCLC; 786-0 renal; DU-145 prostate; K-562 leukemia; MALME-3M melanoma; MDA-MB-231 breast; RXF 393 renal; SF-268 CNS; SF-295 CNS; SF-539 CNS; UACC-257 melanoma; M14 melanoma.
Test in all cases: NCI-60 one-dose screen, 48 h (100 = growth as untreated, 0 = no growth, -100 = all killed)
What all share (conditions): 10 µM unless noted

With `O=C(CC12CC3CC(CC(C3)C1)C2)NCCOCCOCCNC(=O)c1cc2c(o1)C(=O)c1ccccc1C2=O`, the growth in the assay with NCI-H23 lung is -52.9% (active); with NCI-H226 lung, -71.7% (active); with NCI-H322M lung, -90.2% (active); in the assay with HOP-62 NSCLC, -58.3% (active); in the assay on NCI-H460 lung, -72.6% (active); in the assay with HOP-92 NSCLC it was -8.25% (active). Further, the growth in the assay on NCI-H522 lung is -49.5% (active); in the assay on A549/ATCC NSCLC, -61.7% (active); in the assay on 786-0 renal, -29.1% (active); in the assay with DU-145 prostate, -95.7% (active); in the assay with K-562 leukemia it was 1.74% (active); in the assay on MALME-3M melanoma it was -97.1% (active). In addition, the growth with MDA-MB-231 breast is -9.38% (active); with RXF 393 renal it was -92.3% (active); in the assay on SF-268 CNS it was -16.4% (active); in the assay on SF-295 CNS, -94.2% (active); with SF-539 CNS it was -96.1% (active); in the assay on UACC-257 melanoma it was -95.3% (active). In addition, in the assay on M14 melanoma, the growth was -73.6% (active).
In the case of `N=C(N)c1ccc(-c2ccc(-c3ccc(Cl)c(Cl)c3)o2)cc1`, the growth in the assay on NCI-H23 lung is 45.4%; in the assay on NCI-H226 lung, 90.5%; in the assay on NCI-H322M lung it was -23% (active); in the assay on HOP-62 NSCLC it was 42.3%; with NCI-H460 lung it was -68.8% (active); in the assay with HOP-92 NSCLC, 58.9%. In addition, the growth is 57.7% in the assay on NCI-H522 lung; -6.23% (active) in the assay with A549/ATCC NSCLC; -91.1% (active) in the assay on 786-0 renal; 3.63% (active) in the assay with DU-145 prostate; -30.2% (active) in the assay with K-562 leukemia; 53.6% with MALME-3M melanoma. Moreover, the growth was -61% (active) in the assay on MDA-MB-231 breast; 60.2% with RXF 393 renal; 73.1% with SF-268 CNS; -80% (active) in the assay on SF-295 CNS; -89.1% (active) with SF-539 CNS; 84.5% in the assay with UACC-257 melanoma. Moreover, the growth in the assay on M14 melanoma was 11.8%.
With `CN1CCN(C(=O)[C@]23CCC(C)(C)C[C@@H]2C2=CC[C@@H]4[C@@]5(C)Cc6c([nH]c7ccccc67)C(C)(C)[C@@H]5CC[C@@]4(C)[C@]2(C)CC3)CC1`, the growth in the assay with NCI-H23 lung was 93.3%; in the assay on NCI-H226 lung, 86.9%; in the assay on NCI-H322M lung, 88.6%; in the assay with HOP-62 NSCLC, 80%; with NCI-H460 lung, 75.8%; in the assay with HOP-92 NSCLC, 70.7%. Further, the growth with NCI-H522 lung is 78.2%; with A549/ATCC NSCLC, 69.4%; in the assay on 786-0 renal, 74.4%; in the assay with DU-145 prostate, 84.6%; in the assay on K-562 leukemia it was 66.1%; in the assay with MALME-3M melanoma it was 90.2%. Further, the growth in the assay with MDA-MB-231 breast is 79%; in the assay with RXF 393 renal it was 80.1%; in the assay on SF-268 CNS it was 84.6%; in the assay on SF-295 CNS, 92.2%; in the assay with SF-539 CNS, 76.7%; with UACC-257 melanoma, 86.1%. The growth with M14 melanoma was 78%.
Consider `CC(=O)C(C(C)=O)c1nc2sc3cc(Cl)ccc3n2c(=N)c1C#N`, for which the growth was 81.4% in the assay on NCI-H23 lung; 75.1% in the assay with NCI-H226 lung; 87.3% with NCI-H322M lung; 81.9% in the assay with HOP-62 NSCLC; 95.2% in the assay with NCI-H460 lung; 56% with HOP-92 NSCLC. In addition, the growth is 83% in the assay on NCI-H522 lung; 98.7% with A549/ATCC NSCLC; 98.3% in the assay with 786-0 renal; 97.4% in the assay with DU-145 prostate; 85.2% with K-562 leukemia; 95.2% in the assay on MALME-3M melanoma. Also, the growth is 51.9% with MDA-MB-231 breast; 109% in the assay with RXF 393 renal; 77.7% with SF-268 CNS; 98.4% in the assay with SF-295 CNS; 95.5% in the assay on SF-539 CNS; 108% in the assay on UACC-257 melanoma. In addition, the growth with M14 melanoma is 97.2%.
Take `Cn1c(NCCc2ccc(O)c(O)c2)nc2c1c(=O)n(Cc1ccc(Cl)cc1)c(=O)n2C`: the growth was 79.1% in the assay on NCI-H23 lung; 84.5% in the assay on NCI-H226 lung; 77.2% in the assay with NCI-H322M lung; 88.5% with HOP-62 NSCLC; 96.9% in the assay with NCI-H460 lung; 47.1% in the assay with HOP-92 NSCLC. The growth in the assay on NCI-H522 lung was -10.7% (active); in the assay with A549/ATCC NSCLC, 104%; with 786-0 renal, 92.1%; in the assay with DU-145 prostate it was 87.3%; in the assay on K-562 leukemia it was 77.1%; in the assay on MALME-3M melanoma it was 82.3%. The growth in the assay with MDA-MB-231 breast was 52.3%; in the assay with RXF 393 renal, 73.2%; in the assay on SF-268 CNS, 72.4%; in the assay with SF-295 CNS, 103%; with SF-539 CNS, 82.7%; in the assay with UACC-257 melanoma, 117%. Also, the growth with M14 melanoma was 78.8%.
On to `CN(CCCCCCCCNc1ccnc2ccccc12)Cc1ccc(-c2ccc(-c3ccc(C#N)cc3)s2)cc1`, for which the growth was 21.1% in the assay on NCI-H23 lung; -66.9% (active) in the assay with NCI-H226 lung; -66% (active) in the assay with NCI-H322M lung; -11.2% (active) with HOP-62 NSCLC; -76.3% (active) with NCI-H460 lung; 44.8% in the assay on HOP-92 NSCLC. Moreover, the growth in the assay with NCI-H522 lung is -62.9% (active); in the assay with A549/ATCC NSCLC, -60.7% (active); with 786-0 renal, -89.8% (active); in the assay with DU-145 prostate, -67.3% (active); with K-562 leukemia, -18.4% (active); in the assay with MALME-3M melanoma it was -80.7% (active). In addition, the growth with MDA-MB-231 breast is -80.1% (active); in the assay with RXF 393 renal, -86% (active); in the assay on SF-268 CNS it was -76.6% (active); with SF-295 CNS, -64.1% (active); in the assay on SF-539 CNS, -89% (active); in the assay on UACC-257 melanoma, -38.7% (active). The growth with M14 melanoma was -84% (active).
Turning to `CN(C)c1ccc(/C=C2\C=C(c3ccccc3)N(CCc3ccccc3)C2=O)cc1`, the growth in the assay with NCI-H23 lung is 64.2%; in the assay with NCI-H226 lung it was 52.8%; in the assay on NCI-H322M lung it was 71.9%; in the assay on HOP-62 NSCLC, -14% (active); in the assay on NCI-H460 lung it was 23.6%; with HOP-92 NSCLC it was 51.2%. Moreover, the growth is 50.6% with NCI-H522 lung; 34.8% with A549/ATCC NSCLC; 48.9% in the assay on 786-0 renal; 60.4% in the assay with DU-145 prostate; 90.6% in the assay on K-562 leukemia; 57.7% in the assay with MALME-3M melanoma. Besides, the growth in the assay on MDA-MB-231 breast was 84.6%; in the assay with RXF 393 renal, 81.4%; in the assay on SF-268 CNS, 43.8%; in the assay with SF-295 CNS, 53.9%; in the assay on SF-539 CNS, 61.6%; with UACC-257 melanoma, 76.8%. In the assay on M14 melanoma, the growth is 51.7%.
On to `COc1cc(-c2ccc(-c3ccc(C(=N)N)nc3)s2)cc(OC)c1OC`, for which the growth in the assay with NCI-H23 lung was 72.2%; in the assay on NCI-H226 lung, 102%; in the assay on NCI-H322M lung, 70.3%; in the assay on HOP-62 NSCLC, 67.9%; with NCI-H460 lung it was 25.7%; in the assay on HOP-92 NSCLC, 49%. Further, the growth was 77% in the assay on NCI-H522 lung; 61.3% with A549/ATCC NSCLC; 40.3% in the assay with 786-0 renal; 49.9% with DU-145 prostate; 5.58% (active) in the assay on K-562 leukemia; 24.7% in the assay with MALME-3M melanoma. The growth is 44.2% with MDA-MB-231 breast; 77.1% in the assay on RXF 393 renal; 86.1% in the assay with SF-268 CNS; 40.1% in the assay on SF-295 CNS; 1.84% (active) in the assay on SF-539 CNS; 92.9% in the assay on UACC-257 melanoma. The growth in the assay with M14 melanoma was 43.1%.

Values taken from PubChem BioAssay (NCI).
